TDP1 cell noCPT = qHTS for Inhibitors of human tyrosyl-DNA phosphodiesterase 1 (TDP1): qHTS in cells in absence of CPT; Potency, µM (top dose mostly 46.2 µM), for inactives: top-dose activity change, negative = growth inhibition, usual class: inhibitors; DT40 Tdp1-/- hTDP1 cells, no CPT, ATP luminescence, 48 h; 420,000 tested, 15% active; AID 686978, 2013; further: nearly all actives have a fitted effect of over 55% in size
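Cells were dispensed at 400 per well, compounds added by pin tool, plates incubated ≥48 hr at 37 °C, then CellTiter-Glo added for 30 min at room temperature before luminescence reading. Line: DT40 Tdp1-/- complemented with hTDP1; camptothecin omitted.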
TDP1 inh = qHTS Assay for Inhibitors of Tyrosyl-DNA Phosphodiesterase (TDP1); Potency, µM (highest dose often 130 µM), inactives show top-dose activity change, negative = inhibition, most hits filed as inhibitors; 350,000 tested, 0.28% active; AID 485290, 2010; recombinant TDP1, AlphaScreen DNA substrate cleavage; Tyrosyl-DNA phosphodiesterase 1 (Homo sapiens), Q9NUW8; further: nearly all actives have a fitted effect of over 40% in size
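AlphaScreen read-out: signal falls as enzyme removes the 3' tyrosine-FITC from a 5'-biotinylated DNA oligo (15 nM, 5 min, RT). Enzyme was E. coli-made recombinant Tdp1 at 1 nM, exposed to compound for 15 min beforehand; beads 10 ug/ml, 10 min.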
VDR inhibitor = Inhibitors of the vitamin D receptor (VDR): qHTS. Vitamin D3 receptor (Homo sapiens), P11473. VDR-SRC2-3 peptide fluorescence polarization, 2 h. Potency, µM, inactives show max response, negative = inhibition, most hits filed as inhibitors. 400,000 tested, 0.93% active. AID 504847, 2011
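The screen uses fluorescence polarization to detect compounds that interfere with recruitment of the SRC2-3 coactivator peptide to VDR; plates are read after 2 h at room temperature.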
TDP1 cell CPT = qHTS for Inhibitors of human tyrosyl-DNA phosphodiesterase 1 (TDP1): qHTS in cells in presence of CPT | chicken DT40 Tdp1-/-;hTDP1 cells + 20 nM CPT, ATP luminescence, 48 h | Potency, µM (doses to about 46.2 µM), for the others: at the highest dose activity change, negative = growth inhibition, most hits filed as inhibitors | 420,000 tested, 12% active | AID 686979, 2013; further: nearly all actives have a fitted effect of over 55% in size
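Chicken DT40 Tdp1-/- cells stably complemented with human TDP1 were seeded at 400 cells/well in medium containing 20 nM camptothecin, exposed to pin-transferred compounds, and grown at 37 °C for at least 48 hr. Viability was read as ATP luminescence.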
GCN5L2 inh = qHTS Assay for Inhibitors of GCN5L2. 390,000 tested, 0.21% active. GCN5L2 HAT assay, ThioGlo1 CoA-SH fluorescence. AID 504327, 2011. Potency, µM (top dose mostly 58.9 µM), for the others: at the highest dose activity change, negative = inhibition, usual class: inhibitors
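GCN5L2 (20 nM) in 50mM HEPES pH 7.5, 0.1mM EDTA, 0.01% Tween-20 preincubated 15 min with compounds at room temperature. Reaction started with H3(1-25) 75uM, acetyl-CoA 70uM, ThioGlo1 50uM; CoA-thiol fluorescence (Ex340/Em540) read at 0 and 20 min.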
PLK1 PBD inh = qHTS for Inhibitors of PLK1-PDB (polo-like kinase 1 - polo-box domain): Primary Screen | Potency, µM, for inactives: max response, negative = inhibition, hits mostly inhibitors | 360,000 tested, 2.8% active | AID 720504, 2013 | Serine/threonine-protein kinase PLK1 (Homo sapiens), P53350 | Plk1 PBD binding of FITC phosphopeptide, fluorescence polarization; further: series mostly up to about 57 µM; nearly all actives have a fitted effect of over 65% in size
Target sequence (P53350 whole entry, looked up, the tested form may be a part): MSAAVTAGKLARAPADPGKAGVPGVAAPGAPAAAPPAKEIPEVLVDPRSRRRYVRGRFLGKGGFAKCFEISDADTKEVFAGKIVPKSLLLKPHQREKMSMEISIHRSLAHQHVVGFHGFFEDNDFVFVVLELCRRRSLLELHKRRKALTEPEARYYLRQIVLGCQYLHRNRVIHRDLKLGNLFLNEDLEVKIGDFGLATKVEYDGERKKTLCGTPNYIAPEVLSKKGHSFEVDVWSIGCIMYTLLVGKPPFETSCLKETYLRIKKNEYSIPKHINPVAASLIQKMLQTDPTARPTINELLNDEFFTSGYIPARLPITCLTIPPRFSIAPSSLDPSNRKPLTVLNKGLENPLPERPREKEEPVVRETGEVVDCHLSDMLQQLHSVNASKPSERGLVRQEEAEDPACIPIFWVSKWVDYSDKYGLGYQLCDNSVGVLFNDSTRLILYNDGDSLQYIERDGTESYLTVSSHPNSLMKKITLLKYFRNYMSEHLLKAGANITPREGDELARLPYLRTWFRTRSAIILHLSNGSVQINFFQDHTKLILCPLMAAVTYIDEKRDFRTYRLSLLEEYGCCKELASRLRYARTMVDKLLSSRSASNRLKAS
An asterisk follows results filed as active; [ ] = another dose, or the depositor's remark. This is a sample that favours compounds with a hit; in the whole collection about 18% have one here. The call rests on the fitted dose curve; in most records, active means well fitted curve in the direction sought with a large enough effect; inconclusive means small, poorly fitted or top-dose-only effect, or another doubt; inactive means no such curve, though single readings can be large; an effect the other way counts as inactive or inconclusive. On the % scale 0 is the no-effect control and ±100 the full control effect; potency means the concentration at half of the fitted maximal effect.

Screening COc1ccccc1NC(=O)C1=C(C)Nc2c(C(=O)Nc3ccc(F)cc3)cnn2C1c1ccc(Cl)cc1 (configuration not stated) returned TDP1 cell noCPT inconclusive, TDP1 inh 3%, VDR inhibitor 13%, TDP1 cell CPT 13µM* and GCN5L2 inh -5%.
For CCc1ccc2oc(C(=O)Nc3sc4c(c3C(=O)NC)CCCC4)cc(=O)c2c1 the results were TDP1 cell noCPT 7%, TDP1 inh 4%, VDR inhibitor -2%, TDP1 cell CPT -1% and GCN5L2 inh -4%.
For CCC1CCCCN1C(=O)c1ccc(OC2CCN(C(=O)CCOC)CC2)cc1 (configuration not stated) the results were TDP1 cell noCPT -3%, TDP1 inh 5%, VDR inhibitor -25%, TDP1 cell CPT -17%, GCN5L2 inh -14% and PLK1 PBD inh -17%.
For O=C(NC(=S)Nc1ccc(Oc2ccc(Cl)cc2)cc1)c1ccccc1 the results were TDP1 cell noCPT 21µM*, TDP1 inh 2%, VDR inhibitor 37%, TDP1 cell CPT inconclusive, GCN5L2 inh inconclusive and PLK1 PBD inh -9%.
COC(=O)C1=C(C)N(c2ccc(C)cc2)/C(=C/c2cccs2)C1=O was read as TDP1 cell noCPT 26µM*, TDP1 inh 0%, VDR inhibitor 19%, TDP1 cell CPT inconclusive, GCN5L2 inh -5% and PLK1 PBD inh -19%.
Screening Cc1ccccc1-n1nnnc1SC1CCOC1=O (configuration not stated) returned TDP1 cell noCPT -10%, TDP1 inh 2%, VDR inhibitor 5%, TDP1 cell CPT 10%, GCN5L2 inh -4% and PLK1 PBD inh -15%.
`CC1CC(C)CN(c2ncc3c(n2)CC(c2ccccc2Cl)CC3=O)C1` (configuration not stated) gave TDP1 cell noCPT 21µM*, TDP1 inh 0%, VDR inhibitor -5%, TDP1 cell CPT inconclusive, GCN5L2 inh -23% and PLK1 PBD inh 0%.
Screening O=c1nccc(SCc2ccc(Cl)cc2Cl)[nH]1 returned TDP1 cell noCPT inconclusive, VDR inhibitor 4%, TDP1 cell CPT -25%, GCN5L2 inh -3% and PLK1 PBD inh -7%.
For O=c1c2ccccc2nc(SCc2nc3ccccc3s2)n1Cc1ccco1 the results were TDP1 cell noCPT 18µM*, TDP1 inh 2%, VDR inhibitor 7%, TDP1 cell CPT 13µM*, GCN5L2 inh -2% and PLK1 PBD inh -4%.
Cc1ccccc1-c1cnc(C(O)c2ccc(-c3ccccc3)cc2)[nH]1 (configuration not stated) was read as TDP1 cell noCPT inconclusive, TDP1 cell CPT inconclusive and PLK1 PBD inh -7%.
Screening COc1ccc(-n2c(SCC(=O)N/N=C(\C)c3cccnc3)nc3ccccc3c2=O)cc1 returned TDP1 cell noCPT inconclusive, VDR inhibitor -24%, TDP1 cell CPT -8%, GCN5L2 inh -9% and PLK1 PBD inh 2%.
For CCCc1nc2ccccc2c(=O)n1CCc1ccccc1 the results were TDP1 cell noCPT 9.2µM*, VDR inhibitor 10%, TDP1 cell CPT 13µM*, GCN5L2 inh -9% and PLK1 PBD inh -8%.
O=C(c1cc(COc2ccc3ncccc3c2)on1)N1CCC(O)CC1 was read as TDP1 cell noCPT 8.2µM*, TDP1 inh 6%, VDR inhibitor 7%, TDP1 cell CPT 16µM*, GCN5L2 inh 1% and PLK1 PBD inh -15%.
`CCOc1ncccc1C(=O)NNC(=O)c1cccc(S(=O)(=O)Nc2ccc(OC)cc2)c1` gave TDP1 cell noCPT -30%, TDP1 inh 4%, VDR inhibitor -9%, TDP1 cell CPT inconclusive, GCN5L2 inh -5% and PLK1 PBD inh -4%.
Cc1cc(S(=O)(=O)N2CCN=C2c2ccccc2)c(Cl)cc1Cl was read as TDP1 cell noCPT inconclusive, TDP1 inh 0%, VDR inhibitor -8%, TDP1 cell CPT inconclusive, GCN5L2 inh -3% and PLK1 PBD inh -3%.
O=C(NCCc1ccccc1)C(NS(=O)(=O)c1cccc2nsnc12)c1ccccc1 (configuration not stated) was read as TDP1 cell noCPT -3%, TDP1 inh 3%, VDR inhibitor -13%, TDP1 cell CPT -29%, GCN5L2 inh -1% and PLK1 PBD inh -15%.
O=C(N/N=C/C(Cl)=C\c1ccccc1)c1cnccn1 was read as TDP1 cell noCPT 21µM*, TDP1 inh 4%, VDR inhibitor -7%, TDP1 cell CPT 18µM*, GCN5L2 inh -7%[0.501 µM] and PLK1 PBD inh -1%.
CCNC(=S)N/N=C/c1cc(C)n(-c2ccc(Cl)cc2)c1C was read as TDP1 cell noCPT 21µM*, TDP1 inh 7%, VDR inhibitor -17%, TDP1 cell CPT 18µM*, GCN5L2 inh -3% and PLK1 PBD inh -5%.
Cc1ccccc1NC(=O)CSC(N)=O was read as TDP1 cell noCPT inconclusive, TDP1 inh 7%, VDR inhibitor 25µM*, TDP1 cell CPT -26%, GCN5L2 inh -8% and PLK1 PBD inh inconclusive.
Screening CCCCOc1ccc(C(=S)N2CCC(C(N)=O)CC2)cc1 returned TDP1 cell noCPT inconclusive, TDP1 inh 0%, VDR inhibitor -24%, TDP1 cell CPT -22%, GCN5L2 inh -2% and PLK1 PBD inh inconclusive.
Screening O=S(=O)(c1ccc(F)cc1)N1CCN(CC(O)COc2ccccc2F)CC1 (configuration not stated) returned TDP1 cell noCPT -22%, VDR inhibitor 2%, TDP1 cell CPT -1%, GCN5L2 inh -3% and PLK1 PBD inh 6%.
CCCCn1c(SCC#N)nc2ccccc2c1=O was read as TDP1 cell noCPT inconclusive, TDP1 inh -6%, VDR inhibitor -24% and TDP1 cell CPT 7%.
Screening CCCCSCCCNC(=O)c1c[nH]c2ccc(S(=O)(=O)Nc3cccc(OC)c3)cc2c1=O returned TDP1 cell noCPT 21µM*, TDP1 inh -4%, VDR inhibitor 3%, TDP1 cell CPT 21µM* and GCN5L2 inh -12%.
CCOC(=O)CNC(=O)c1cc2c(=O)oc3ccccc3c2s1 was read as TDP1 cell noCPT -4%, TDP1 inh 3%, VDR inhibitor 0%, TDP1 cell CPT -2% and GCN5L2 inh 6%.
Screening Cc1ccc(-c2nnc(Nc3ccccc3)c3ccccc23)cc1S(=O)(=O)N1CCOCC1 returned TDP1 cell noCPT inconclusive, TDP1 inh -2%[12.3 µM], VDR inhibitor -9%, TDP1 cell CPT -27% and GCN5L2 inh -5%.

Compound activity: PubChem, National Center for Advancing Translational Sciences (NCATS)
